Assay results: PubChem BioAssay (NCATS)
“And” between values parts separate entries of the source, which are not always exact repeats. Equal values may be shown once. Results filed as inconclusive are left out. The source made the active and inactive calls. Calls come from the whole dose curve; as a rule, active = well fitted curve in the direction sought with a large enough effect; inconclusive = small, poorly fitted or top-dose-only effect, or another doubt; inactive = no such curve, though single readings can be large; an effect the other way counts as inactive or inconclusive.

What was measured:
[1] = target: Cellular tumor antigen p53 (Homo sapiens) (UniProt P04637); assay: Primary qHTS for small molecule compounds that upregulate eGFP-tagged delta133p53alpha (in N-terminal) cells. (AID 2060322); conditions: NCI-H358 eGFP-delta133p53alpha fluorescence, 24 h; activation: active compounds read high; note: nearly all actives have a fitted effect of over 75% in size; note: potency is the fitted concentration of half-maximal effect;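 for activation: cells pre-induced with doxycycline then dosed without doxycycline; series mostly up to about 56 µM; 0% = DMSO vehicle and 100% = reference activator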
Summary of the method: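 NCI-H358 cells pre-induced 24 h with 10 ng/ml doxycycline for eGFP-delta133p53alpha, plated dox-free and exposed 24 h at 37C to titrated compounds. Fixed, Hoechst-stained; gated GFP peak intensity by laser scanning cytometry, normalized to DMSO (0%) and 57.5 uM 5-azacytidine (100%).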

[2] = target: Aldehyde dehydrogenase, mitochondrial (Homo sapiens) (UniProt P05091); assay: qHTS for Inhibitors of the Aldehyde Dehydrogenase Family (ALDH2) Primary screen (AID 2061308);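 note: plate controls were vehicle for no effect and reference inhibitor for full effect; nearly all actives have a fitted effect of over 55% in size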
[3] = target: Retinaldehyde dehydrogenase 3 (Homo sapiens) (UniProt P47895); assay: qHTS for Inhibitors of the Aldehyde Dehydrogenase Family (ALDH1A3) Validation screen (AID 2061312); note: nearly all actives have a fitted effect of over 45% in size; note: potency is the fitted concentration of half-maximal effect
[4] = target: Retinaldehyde dehydrogenase 3 (Homo sapiens) (UniProt P47895); assay: qHTS for Inhibitors of the Aldehyde Dehydrogenase Family (ALDH1A3) Primary screen (AID 2061315);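 note: plate controls were DMSO vehicle for no effect and reference inhibitor for full effect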

Chain of Cellular tumor antigen p53 (Homo sapiens) (P04637 whole entry, looked up): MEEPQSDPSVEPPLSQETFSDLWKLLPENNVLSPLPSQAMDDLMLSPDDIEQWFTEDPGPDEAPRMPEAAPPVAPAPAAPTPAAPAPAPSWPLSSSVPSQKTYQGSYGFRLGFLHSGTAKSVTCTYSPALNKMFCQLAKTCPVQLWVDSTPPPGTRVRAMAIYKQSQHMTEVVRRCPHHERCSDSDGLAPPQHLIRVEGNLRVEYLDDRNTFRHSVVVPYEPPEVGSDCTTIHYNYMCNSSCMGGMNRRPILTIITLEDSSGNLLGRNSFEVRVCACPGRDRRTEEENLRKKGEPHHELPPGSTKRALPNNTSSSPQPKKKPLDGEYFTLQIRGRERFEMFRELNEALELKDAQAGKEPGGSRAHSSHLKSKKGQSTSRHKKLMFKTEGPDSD

CC1(C)Oc2ncnc(N)c2N=C1c1ccc(C23CCC(CC(=O)O)(CC2)CC3)cc1
inactive: activation [1] -11.9% | Potency [2] | Potency [3] | Potency [4]

CCCNCCOc1ccc(NC(=O)c2c[nH]c3c2C(=O)CCC3)cc1F
inactive: activation [1] -0.955% | Potency [2] | Potency [3] | Potency [4]

CC1(C)CC(=O)N(CCCCN2CCN(c3ncccn3)CC2)C(=O)C1
inactive: activation [1] -2.86% | Potency [2] | Potency [3] | Potency [4]

Cc1cc(C(=O)N2CCCCc3ccccc32)ccc1CNC(=O)N1CCC[C@H]1C(=O)N(C)C
inactive: activation [1] 4.3% | Potency [2] | Potency [3] | Potency [4]

CCOC(=O)c1ccc(NC2CCCCC2)c(N)c1
inactive: activation [1] -6.21% | Potency [2] | Potency [3] | Potency [4]

CN(C)CCCNc1nc(CN2CCN(C(c3ccc(Cl)cc3)c3ccc(Cl)cc3)CC2)nc2ccccc12
inactive: activation [1] 16.2% | Potency [2] | Potency [3] | Potency [4]

CC(C)[C@@H]1C(=O)N(S(C)(=O)=O)[C@@H]2CCN(C(=O)/C=C/CN3CCCCC3)[C@H]21
inactive: activation [1] 8.11% | Potency [2] | Potency [3] | Potency [4]

Cc1ccnn1-c1ccc(C(=O)N2CCN(S(=O)(=O)c3ccc(Cl)c(C(F)(F)F)c3)CC2)cc1
inactive: activation [1] -9.07% | Potency [2] | Potency [3] | Potency [4]

Clc1cccc(-c2nnnn2Cc2cccnc2)c1Cl
inactive: activation [1] 12.9% and -2.86% | Potency [2] | Potency [3] | Potency [4]

COc1ccccc1N1CCN(CCCCNC(=O)c2ccc(-c3cscn3)cc2)CC1
inactive: activation [1] 4.3% | Potency [2] | Potency [3] | Potency [4]

COc1cc2nc(C3CC3)nc(N3CCN(c4ccccc4OC)CC3)c2cc1OC
inactive: Potency [2] | Potency [3] | Potency [4]
active: Potency [1] 16.9 µM

CC(C)Nc1nc(Nc2ccccc2)nc(-c2ccccc2)n1
inactive: activation [1] 2.39% | Potency [2] | Potency [3] | Potency [4]

COc1ccc(N2CCN(CCCNC(=O)Cn3c(=O)c4cccn4c4c(C)ccnc43)CC2)cc1
inactive: activation [1] 0.477% | Potency [2] | Potency [3] | Potency [4]

FC(F)(F)c1cc(C(F)(F)F)c2ccc3nc(-c4nnco4)cn3c2n1
inactive: activation [1] 5.73% | Potency [2] | Potency [3] | Potency [4]

CCOc1cc(CC(=O)NC(CC(C)C)c2ccccc2N2CCCCC2)ccc1C(=O)O (stereo unspecified)
inactive: activation [1] -4.3% | Potency [2] | Potency [3] | Potency [4]

O=C(O)[C@@H]1C[C@H]2C[C@@H](CCc3nn[nH]n3)CC[C@H]2CN1
active: Potency [3] 10 µM
inactive: activation [1] 4.77% | Potency [2] | Potency [4]

COc1cc(Nc2nc3ccccc3nc2NS(=O)(=O)c2cccc(NC(=O)c3ccc(C)c(OC)c3)c2)cc(OC)c1
inactive: activation [1] 10% | Potency [2] | Potency [3] | Potency [4]

CCN(CC)Cc1ccc(C(=O)N(CCc2ccccc2OC)[C@@H]2CCNC2)cc1
inactive: activation [1] 3.34% | Potency [2] | Potency [3] | Potency [4]

Cc1cc(C(=O)Nc2cccc(C(=O)Nc3cccc(C(F)(F)F)c3)c2)on1
inactive: activation [1] -7.16% | Potency [2] | Potency [3] | Potency [4]

CN1CCN(C2=Nc3ccccc3Nc3ccc(OS(=O)(=O)C(F)(F)F)cc32)CC1
inactive: activation [1] -11.9% | Potency [2] | Potency [3] | Potency [4]

CNC(=O)[C@@H](c1ccccc1)N1CCc2cc(OC)c(OC)cc2[C@@H]1CCc1ccc(C(F)(F)F)cc1
inactive: activation [1] -3.34% | Potency [2] | Potency [3] | Potency [4]

O=C(Nc1ccn(Cc2ccc(O)cc2C(F)(F)F)n1)c1c(F)cccc1F
inactive: activation [1] -13.4% | Potency [2] | Potency [3] | Potency [4]

C=CC(C)(O)CC[C@@H]1[C@@]2(C)CCCC(C)(C)C2CC[C@@]1(C)O (stereo partly specified)
inactive: activation [1] 1.91% | Potency [2] | Potency [3] | Potency [4]

CCOC(=O)C(CCc1ccccc1)NC1CSC(c2cccs2)CN(CC(=O)O)C1=O (stereo unspecified)
inactive: activation [1] -0.477% | Potency [2] | Potency [3] | Potency [4]

Cc1c(C2=CCN(C(=O)N(C)C(C)C)CC2)nnn1-c1cccnc1F
inactive: activation [1] -9.55% | Potency [2] | Potency [3] | Potency [4]

Cc1c(C(=O)NCc2cccnc2)nn(-c2ccc(Cl)cc2Cl)c1-c1ccc(Cl)cc1
inactive: activation [1] 21% | Potency [2] | Potency [3] | Potency [4]

NS(=O)(=O)c1ccc(N2CCN(CC[C@@H]3OCCc4ccccc43)CC2)cc1
inactive: activation [1] 16.7% | Potency [2] | Potency [3] | Potency [4]

O=C(CCCCN1CCOCC1)Nc1ccc(-c2cccnc2)cc1
inactive: activation [1] -8.11% | Potency [2] | Potency [3] | Potency [4]

O=C(NCCN1CCOCC1)c1cc2c(Oc3ccc(NC(=O)C4(C(=O)Nc5ccc(F)cc5)CC4)cc3)ccnc2[nH]1
inactive: activation [1] 10% | Potency [2] | Potency [3] | Potency [4]
